Assay outcomes: PubChem, several laboratories
In the library only some 2.5% were active in any assay of this set; here they are far more common.
PKA-R2B activ – activators of human PKA-R2B complex | P22694+P31323 | PKA-R2B holoenzyme dissociation, Cy5-IP20 fluorescence polarization; R2B truncated from residue 108, S112A mutant; 0% DMSO only, 100% 113 µM cGMP | activation, % at 11.4 µM | 340,000 compounds, 0.079% hits | AID 504700;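 active = activation above a cutoff set at the mean over all compounds plus 3 SD, cut at about 18% in these data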;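 note: higher means more holoenzyme dissociation and a rise in polarization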
PKA-R1A activ – activates the PKA-R1A holoenzyme complex; AID 504707; PKA-R1A dissociation, Cy5-IP20 fluorescence polarization; scaled: DMSO 0%, 113 µM cGMP 100%; activation, % at 11.4 µM; P00514+P68181; 340,000 compounds, 0.083% hits;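 active = percent activation above the mean of all tested compounds plus 3 SD, cut at about 19% in these data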;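 note: higher means more PKAc released from R1A so a rise in polarization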
CHT allo act – allosteric activators of human choline transporter CHT; Q9GZV3; CHT-expressing cells, membrane potential dye, choline EC20; active compounds read high; LV-AA mutant CHT in HEK293 cells; B-score at 10 µM; 310,000 compounds, 0.49% hits; AID 488977;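 active = initial fluorescence not abnormally high and integrated response B-score, plate-corrected, over 3 SD above library mean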
Target sequence (Q9GZV3 whole entry, looked up): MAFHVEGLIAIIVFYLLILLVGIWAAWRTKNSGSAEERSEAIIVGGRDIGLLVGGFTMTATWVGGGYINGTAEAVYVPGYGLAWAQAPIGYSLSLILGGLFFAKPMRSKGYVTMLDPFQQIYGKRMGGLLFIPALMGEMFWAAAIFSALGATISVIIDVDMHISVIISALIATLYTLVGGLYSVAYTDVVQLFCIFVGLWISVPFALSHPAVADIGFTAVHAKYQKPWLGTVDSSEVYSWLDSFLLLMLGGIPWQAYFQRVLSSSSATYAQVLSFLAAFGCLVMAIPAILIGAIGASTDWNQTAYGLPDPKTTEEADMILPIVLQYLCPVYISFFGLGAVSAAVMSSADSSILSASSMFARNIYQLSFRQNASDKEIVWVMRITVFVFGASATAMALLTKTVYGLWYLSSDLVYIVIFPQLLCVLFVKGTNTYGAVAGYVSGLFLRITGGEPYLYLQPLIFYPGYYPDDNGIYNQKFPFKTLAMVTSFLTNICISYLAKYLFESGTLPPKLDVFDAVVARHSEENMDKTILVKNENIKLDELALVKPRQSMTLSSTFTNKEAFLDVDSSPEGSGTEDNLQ
TMEM16A act – mouse TMEM16A channel activation, primary screen; Q8BHY3; HEK293 TMEM16A/YFP-H148Q/I152L, iodide quench fluorescence; active compounds read low; B-score at 10 µM; 340,000 compounds, 0.3% hits;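 active = fluorescence-ratio B-score plate-corrected deviation score at least 3 library SD below zero, with starting fluorescence score within 5 deviations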;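 note: channel opened by trigger with iodide after compound preincubation; score built on the fluorescence ratio of max minus min over baseline; more negative score means more quench and so TMEM16A activation or potentiation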
TMEM16A inh – mouse TMEM16A channel inhibition, primary screen; Q8BHY3; HEK293 TMEM16A/YFP iodide influx fluorescence, ionomycin; normalized B-score (activity score, 25-100; higher = stronger inhibition) at 10 µM; 310,000 compounds, 1.2% hits;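 active = ratio plate-corrected score three or more library SD toward inhibition, starting fluorescence score within five deviations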;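 note: score derived from kinetic fluorescence span divided by baseline fluorescence per well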
CHT inh – inhibitors of human choline transporter CHT; Q9GZV3; CHT-expressing cells, membrane potential dye, choline response; active compounds read low; B-score at 10 µM; 310,000 compounds, 0.86% hits;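 active = B-score over 3 SD under the library average, and starting fluorescence ratio not unusually high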;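 note: choline stimulus applied at its EC90 after an EC20 pre-addition; B-score computed on integrated fluorescence ratio after choline addition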
CHT block conf – confirmation of human choline transporter CHT inhibitors | shares compounds with CHT inh | CHT-expressing cells, choline membrane potential dye; LV-to-AA substituted CHT, HEK293 cells | CHT activity remaining % of control (active compounds read low), % at 10 µM | 2,400 compounds, 70% hits;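 active = choline transporter activity left, mean of duplicates at 10 µM, below buffer-only control mean minus 3 SD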;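 note: depolarization triggered by choline at its EC90 following an EC20 pre-addition; 0% = hemicholinium-3 full block and 100% = buffer-only control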
HEK293 CHT ctr – activity in parental HEK293 cells lacking CHT; shares compounds with CHT inh; membrane potential dye, choline response; active = decrease or increase beyond buffer ±3SD; membrane potential ratio readout (active if shifted either direction beyond buffer ±3SD; no single direction) at 10 µM; 2,400 compounds, 4% hits; AID 493222;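 note: parental cells lack the transporter so any hit is non-specific; ratio is peak minus trough fluorescence over baseline after EC90 choline challenge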
The depositor's hits bear a star; i = inactive; . = no result shown.

SMILES	PKA-R2B activ	PKA-R1A activ	CHT allo act	TMEM16A act	TMEM16A inh	CHT inh	CHT block conf	HEK293 CHT ctr
COC(=O)Cn1c(C(F)(F)F)nc2ccccc21	2.6	2.2	i	i	i	i	.	.
Cc1occc1C(=O)N/N=C/c1sc(N2CCOCC2)nc1-c1ccccc1	-4.4	-7.2	i	i	i	-9.14*	i	i
COc1ccc(C(=O)Nc2ccccc2C(=O)O)cc1Cl	0.6	3.0	i	i	i	i	.	.
CCN(c1ccc(OC)cc1)S(=O)(=O)c1nnc(NC(=O)COc2ccccc2)s1	-1.4	3.1	i	i	i	i	.	.
Cn1c(Oc2ccc(F)cc2)c(C=O)c2ccccc21	2.4	-13.1	i	i	i	i	.	.
COc1cccc(OC)c1OCCCCCc1c(C)n[nH]c1C	3.8	-3.5	i	i	i	-6.54*	45.2%*	i
CCOc1ccc(OCC)c(NC(=O)c2nnn(CC(=O)Nc3cc(C)cc(C)c3)c2N)c1	-5.1	-3.6	i	i	i	i	.	.
Fc1ccc(CN2CCN(c3ncnc4scc(-c5ccc(F)cc5)c34)CC2)cc1	2.1	-10.2	i	i	i	i	.	.
Cc1cccc(NS(=O)(=O)c2nnc(NC(=O)c3ccc(Cl)cc3)s2)c1	1.4	-0.6	i	i	i	i	.	.
O=C(CSc1nnc(-c2ccccc2)n1Cc1ccccc1)N1CCCC1	-12.1	-10.8	i	i	i	i	.	.
Cc1noc(C)c1S(=O)(=O)Nc1ccccc1Oc1ccccc1	0.8	-5.9	i	i	i	-13*	i	i
COc1ccc(C2=Nn3c(nnc3-c3ccccc3OC)SC2)cc1OC	-9.1	-3.9	i	i	i	-6.86*	47.7%*	i
CCCCCCCSc1nnc(-c2ccccc2N)c(=O)[nH]1	-16.6	-2.9	i	i	i	i	.	.
COc1ccc(OC)c(Cc2nnc(CCC(=O)N3CCN(C4CCCC4)CC3)o2)c1	0.2	0.6	i	i	i	-8.02*	35.8%*	i
CCOc1ccc(/C=N/NC(=O)c2ccccc2C)cc1CN1CC2CC(C1)c1cccc(=O)n1C2 (centres undefined)	1.3	-9.7	.	i	.	.	.	.
O=C(Nc1nc2c(Cl)cccc2s1)C1CC1	8.7	-1.9	i	i	i	i	.	.
Cc1ccc(C(=O)OC(C)C(=O)NC2CCCCC2C)cc1S(=O)(=O)N1CCCCC1 (centres undefined)	7.0	2.5	i	i	i	-7.86*	i	i
O=C(CCC(=O)c1cccs1)OCc1ccc([N+](=O)[O-])cc1	-3.8	2.7	.	i	.	.	.	.
COc1cc2c(cc1OC)C(SC)=NC1(CCCC1)C2	-2.5	-0.7	i	i	i	i	.	.
Clc1cccc(Cl)c1CNC1CCCC1	-0.7	2.0	i	i	i	-5.5*	11.0%*	-10.5*
CCCCC1CCC(C(=O)N(C)CC(=O)Nc2cccc(F)c2)CC1 (centres undefined)	-3.4	-6.7	i	i	i	i	.	.
O=C(c1cc(S(=O)(=O)N2CCOCC2)ccc1Cl)N1CCc2ccccc2C1	1.5	12.7	i	i	i	i	.	.
CCCc1cc(Nc2c(C)n(C)n(-c3ccccc3)c2=O)n2c(nc3ccccc32)c1C#N	-2.0	-0.2	i	i	i	-8.01*	38.1%*	i
COc1ccc(CCN2C(=O)N(c3ccc(OC)cc3)C(=O)C2CC(=O)Nc2ccccc2)cc1 (centres undefined)	-2.5	7.1	i	i	i	i	.	.
c1ccc(CCCCN2C(Nc3ccccc3)=NC[C@@H]2Cc2ccccc2)cc1	1.9	-1.4	i	i	i	-7.52*	32.2%*	i
SMILES	PKA-R2B activ	PKA-R1A activ	CHT allo act	TMEM16A act	TMEM16A inh	CHT inh	CHT block conf	HEK293 CHT ctr
Cn1c(-c2sccc2OCc2ccc(Cl)cc2Cl)n[nH]c1=S	-3.1	7.2	i	i	i	-5.57*	i	i
Cc1cccc(C2c3[nH]c4ccccc4c3CCN2C(=O)c2cc3c([nH]c2=O)CCCC3)n1 (centres undefined)	2.9	-4.2	i	i	i	-9.56*	9.3%*	i
COc1ccc(S(=O)(=O)N2CCC(C(=O)N3CCc4ccccc4C3)CC2)cc1	-9.2	-1.6	i	-12.1*	i	-5.78*	48.6%*	i
CC(C)CCSc1cc(NCCO)c([N+](=O)[O-])c2nonc12	5.3	-1.7	i	i	i	-5.79*	i	i
NC(=O)c1c(NC(=O)CN2C(=O)NC(Cc3ccccc3)C2=O)sc2c1CCC2 (centres undefined)	0.6	3.9	i	i	i	-6.3*	61.6%*	i
Cc1c(NC(=O)CSc2nnc(-c3ccncc3)n2C)c(=O)n(-c2ccccc2)n1C	-8.1	0.9	.	.	.	.	.	.
CSc1ccc(S(=O)(=O)N2CCC(C(=O)N3CCc4ccccc4C3)CC2)cc1	3.0	10.6	i	i	i	-13.6*	58.8%*	i
CCCN(CCC)CCCNC(=S)Nc1ccc2nc(N3CCN(CC)CC3)cc(C)c2c1	-5.5	-3.1	i	i	i	-6.68*	49.2%*	2.17*
O=C(O)CC(Cc1ccc(Cl)cc1)C(=O)Nc1cc(Cl)ccc1Cl (centres undefined)	-10.0	-10.5	i	i	i	-5.34*	52.8%*	i
Cc1[nH]n2c(=O)cc(C(C)C)nc2c1-c1ccccc1	0.2	7.2	i	i	i	-5.17*	i	i
Cc1ccccc1/C=C/C(=O)NCC(=O)N1CCC(N(C)C2CCCCC2C)CC1 (centres undefined)	4.0	-5.5	i	i	i	-12.7*	21.2%*	i
COc1ccccc1CC(=O)N1CCN(c2cccc(C(F)(F)F)c2)CC1	-0.2	-2.2	i	i	i	-6.27*	i	i
